From PubChem BioAssay (NCATS)
Values without a mark were called inactive. Results filed as inconclusive are left out. Entries that show only a call come without a potency. Activity calls are given as the source filed them. The call rests on the fitted dose curve; in most records, active means well fitted curve in the direction sought with a large enough effect; inconclusive means small, poorly fitted or top-dose-only effect, or another doubt; inactive means no such curve, though single readings can be large; an effect the other way counts as inactive or inconclusive.

Target: Cytochrome P450 2C9 (Homo sapiens) (UniProt P11712)
Test: qHTS for inhibitors of CYP2C9 against the NCATS DSHEA and TCM libraries (AID 1919973); further: potency means the concentration at half of the fitted maximal effect
Settings: recombinant CYP2C9 enzyme activity, luminescence; series mostly up to 34.1 µM
Outline: (§1)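 Substances were tested against enzyme with a pro-luciferin substrate; minus-enzyme wells served as background. After NADPH-initiated oxidation (30-45 min, RT), light was generated with P450-Glo reagent.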

Sequence of Cytochrome P450 2C9 (Homo sapiens) (P11712 whole entry, looked up): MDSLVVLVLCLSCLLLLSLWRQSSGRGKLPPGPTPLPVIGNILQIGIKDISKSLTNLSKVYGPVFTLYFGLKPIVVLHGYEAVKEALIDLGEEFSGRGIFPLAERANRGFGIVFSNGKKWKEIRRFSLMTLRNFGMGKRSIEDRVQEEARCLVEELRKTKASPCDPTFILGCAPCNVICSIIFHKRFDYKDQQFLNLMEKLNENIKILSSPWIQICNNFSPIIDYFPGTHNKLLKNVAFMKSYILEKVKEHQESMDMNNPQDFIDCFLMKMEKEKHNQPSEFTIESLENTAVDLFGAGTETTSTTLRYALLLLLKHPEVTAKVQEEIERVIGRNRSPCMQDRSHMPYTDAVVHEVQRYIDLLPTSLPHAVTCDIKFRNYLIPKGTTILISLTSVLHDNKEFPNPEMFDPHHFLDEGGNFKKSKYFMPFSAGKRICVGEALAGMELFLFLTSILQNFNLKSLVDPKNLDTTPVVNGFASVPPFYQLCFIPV

Row | Structure (SMILES) | Potency
1 | CC(=O)C1=C(O)C=C2Oc3c(C(C)=O)c(O)c(C)c(O)c3[C@]2(C)C1=O | 4.47 µM (active)
2 | C=C1[C@H]2CC[C@H](C(=O)O)[C@@]23CC[C@H](C3)C1(C)C | inactive
3 | O=C(O)CC(O)(CC(=O)O)C(=O)O | inactive
4 | CCCCCCCCCC(=O)O | inactive

Target: Cytochrome P450 2C19 (Homo sapiens) (UniProt P33261)
Test: qHTS for inhibitors of CYP2C19 against the NCATS DSHEA and TCM libraries (AID 1919974);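 further: luminescence from luciferin released by CYP2C19 oxidation of a pro-luciferin substrate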; further: potency means the concentration at half of the fitted maximal effect
Settings: CYP2C19 enzyme inhibition, luminescence qHTS; series mostly up to 34.1 µM
Outline: as §1

Sequence of Cytochrome P450 2C19 (Homo sapiens) (P33261 whole entry, looked up): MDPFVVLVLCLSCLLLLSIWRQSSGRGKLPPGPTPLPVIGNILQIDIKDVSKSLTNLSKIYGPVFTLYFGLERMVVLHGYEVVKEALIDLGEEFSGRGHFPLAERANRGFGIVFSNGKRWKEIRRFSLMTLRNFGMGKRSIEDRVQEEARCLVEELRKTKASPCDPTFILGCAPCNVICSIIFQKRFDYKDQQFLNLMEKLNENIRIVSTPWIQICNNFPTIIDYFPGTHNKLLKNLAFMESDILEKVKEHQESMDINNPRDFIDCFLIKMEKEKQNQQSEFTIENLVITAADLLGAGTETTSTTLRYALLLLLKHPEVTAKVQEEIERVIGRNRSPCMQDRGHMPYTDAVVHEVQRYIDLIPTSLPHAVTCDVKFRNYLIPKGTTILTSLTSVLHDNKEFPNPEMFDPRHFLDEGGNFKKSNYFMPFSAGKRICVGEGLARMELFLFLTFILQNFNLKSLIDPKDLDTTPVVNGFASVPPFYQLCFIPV

Row | Structure (SMILES) | Potency
5 | CC(=O)C1=C(O)C=C2Oc3c(C(C)=O)c(O)c(C)c(O)c3[C@]2(C)C1=O | 3.98 µM (active)
6 | C=C1[C@H]2CC[C@H](C(=O)O)[C@@]23CC[C@H](C3)C1(C)C | inactive
7 | O=C(O)CC(O)(CC(=O)O)C(=O)O | inactive
8 | CCCCCCCCCC(=O)O | inactive

Tested on: not listed separately
Test: KB-3-1 P-gp reporter qHTS against the NCATS DSHEA and TCM libraries (AID 1919975)
Settings: KB-3-1 parental cells, CellTiter-Glo luminescence viability, 72 h; series mostly up to 26.1 µM
Outline: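 Cell viability by CellTiter-Glo luminescence following ~72 h compound exposure (concentration-response). Uses parental, non-P-gp-overexpressing KB-3-1 line, 500 cells/well in DMEM/10% FBS, attached ~4 h before dosing.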

Row | Structure (SMILES) | outcome
9 | CC(=O)C1=C(O)C=C2Oc3c(C(C)=O)c(O)c(C)c(O)c3[C@]2(C)C1=O | inactive
10 | C=C1[C@H]2CC[C@H](C(=O)O)[C@@]23CC[C@H](C3)C1(C)C | inactive
11 | O=C(O)CC(O)(CC(=O)O)C(=O)O | inactive
12 | CCCCCCCCCC(=O)O | inactive

Target: Cytochrome P450 1A2 (Homo sapiens) (UniProt P05177)
Test: qHTS for inhibitors of CYPIA2 against the NCATS DSHEA and TCM libraries (AID 1919976); further: potency means the concentration at half of the fitted maximal effect
Settings: recombinant CYP1A2 enzyme activity, luminescence; series mostly up to 37 µM
Outline: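 Luminescence read-out: pro-luciferin converted to D-luciferin by CYP1A2, detected with P450-Glo reagent after 30 min RT. Enzyme plus substrate got compounds for 15 min RT; NADPH regeneration solution (final 1x) started a 30-45 min reaction, light-protected.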

Sequence of Cytochrome P450 1A2 (Homo sapiens) (P05177 whole entry, looked up): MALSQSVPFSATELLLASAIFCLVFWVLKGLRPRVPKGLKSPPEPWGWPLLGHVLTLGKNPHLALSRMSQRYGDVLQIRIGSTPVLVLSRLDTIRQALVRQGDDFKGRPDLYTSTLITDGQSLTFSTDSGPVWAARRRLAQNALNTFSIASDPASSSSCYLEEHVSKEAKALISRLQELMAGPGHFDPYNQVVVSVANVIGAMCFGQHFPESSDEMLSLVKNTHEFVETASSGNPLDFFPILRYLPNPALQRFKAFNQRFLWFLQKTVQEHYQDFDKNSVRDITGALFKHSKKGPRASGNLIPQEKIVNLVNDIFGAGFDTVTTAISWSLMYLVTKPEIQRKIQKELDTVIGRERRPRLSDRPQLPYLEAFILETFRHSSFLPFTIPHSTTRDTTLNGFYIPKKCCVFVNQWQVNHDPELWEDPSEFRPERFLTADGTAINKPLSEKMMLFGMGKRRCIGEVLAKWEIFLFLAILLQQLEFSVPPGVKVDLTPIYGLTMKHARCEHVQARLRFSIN

Row | Structure (SMILES) | Potency
13 | CC(=O)C1=C(O)C=C2Oc3c(C(C)=O)c(O)c(C)c(O)c3[C@]2(C)C1=O | 7.94 µM (active)
14 | C=C1[C@H]2CC[C@H](C(=O)O)[C@@]23CC[C@H](C3)C1(C)C | inactive
15 | O=C(O)CC(O)(CC(=O)O)C(=O)O | inactive
16 | CCCCCCCCCC(=O)O | inactive

Tested on: not listed separately
Test: qHTS Counterscreen for compound interference against the NCATS DSHEA and TCM libraries (AID 1919978);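 further: compounds preincubated with 1 µM D-luciferin or buffer before detection reagent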
Settings: firefly luciferase detection reagent interference, luminescence
Outline: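 With 1 uM D-luciferin or phosphate buffer only, compounds at final 19.5 nM–39.8 uM were incubated for 15 min at room temperature. Luciferase detection reagent was then added, and luminescence was measured after a further 30 min at room temperature.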

Row | Structure (SMILES) | max response [%]
17 | CC(=O)C1=C(O)C=C2Oc3c(C(C)=O)c(O)c(C)c(O)c3[C@]2(C)C1=O | -5.05
18 | C=C1[C@H]2CC[C@H](C(=O)O)[C@@]23CC[C@H](C3)C1(C)C | 1.56
19 | O=C(O)CC(O)(CC(=O)O)C(=O)O | -0.506
20 | CCCCCCCCCC(=O)O | -0.481

Tested on: not listed separately
Test: Dual reporter qHTS for agonist of Pregnane X Receptor (hPXR) against the NCATS DSHEA and TCM libraries: Fluorescence readout (AID 1920058)
Settings: PXR dual reporter cells; series mostly up to 40 µM
Outline: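 Fluorescence read-out for cell viability: CellTiter-Fluor, 1 h at 37 °C, Ex/Em 405/540 nm. This followed ~24 h treatment of hPXR-Luc HepG2 cells with substances in agonist mode.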

Row | Structure (SMILES) | outcome
21 | CC(=O)C1=C(O)C=C2Oc3c(C(C)=O)c(O)c(C)c(O)c3[C@]2(C)C1=O | inactive
22 | C=C1[C@H]2CC[C@H](C(=O)O)[C@@]23CC[C@H](C3)C1(C)C | inactive
23 | O=C(O)CC(O)(CC(=O)O)C(=O)O | inactive
24 | CCCCCCCCCC(=O)O | inactive

Target: Nuclear receptor subfamily 1 group I member 2 (Homo sapiens) (UniProt O75469)
Test: Dual reporter qHTS for agonist of Pregnane X Receptor (hPXR) against the NCATS DSHEA and TCM libraries: Luminescence readout (AID 1920059)
Settings: hPXR dual reporter cells, luciferase luminescence agonist; series mostly up to 40 µM
Outline: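 hPXR-LucHepG2 cells in phenol red-free DMEM with 5% charcoal-stripped FBS, 2000 cells/well, attached 5 h, then exposed 24 h at 37C to compounds; rifampicin as positive agonist control (2.8 nM–92 uM). Luciferase luminescence read.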

Sequence of Nuclear receptor subfamily 1 group I member 2 (Homo sapiens) (O75469 whole entry, looked up): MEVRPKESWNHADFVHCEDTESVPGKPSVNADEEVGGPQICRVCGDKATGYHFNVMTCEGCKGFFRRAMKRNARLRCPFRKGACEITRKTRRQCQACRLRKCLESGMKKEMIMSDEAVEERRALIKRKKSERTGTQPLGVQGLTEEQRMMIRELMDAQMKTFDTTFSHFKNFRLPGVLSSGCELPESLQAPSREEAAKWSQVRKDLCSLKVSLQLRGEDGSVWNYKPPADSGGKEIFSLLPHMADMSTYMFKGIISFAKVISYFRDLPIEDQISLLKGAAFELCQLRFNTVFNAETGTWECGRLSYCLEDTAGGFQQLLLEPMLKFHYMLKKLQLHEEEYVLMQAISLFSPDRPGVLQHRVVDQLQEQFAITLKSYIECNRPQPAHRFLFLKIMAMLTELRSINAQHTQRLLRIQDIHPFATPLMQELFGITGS

Row | Structure (SMILES) | outcome
25 | C=C1[C@H]2CC[C@H](C(=O)O)[C@@]23CC[C@H](C3)C1(C)C | inactive
26 | O=C(O)CC(O)(CC(=O)O)C(=O)O | inactive
27 | CCCCCCCCCC(=O)O | inactive

Target: Nuclear receptor subfamily 1 group I member 2 (Homo sapiens) (UniProt O75469)
Test: Dual reporter qHTS for antagonist of Pregnane X Receptor (hPXR) against the NCATS DSHEA and TCM libraries: Luminescence Readout (AID 1920060);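 further: HepG2 cells carrying hPXR luciferase reporter stimulated with rifampicin at 2 µM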
Settings: hPXR dual reporter cells, luciferase luminescence, antagonist mode; series mostly up to 40 µM
Description: Assay Development and Screening Technology Laboratory (ADST)
National Center for Advancing Translational Sciences (NCATS), Rockville, MD
National Institute of Health (NIH), Bethesda, Maryland
Dietary Supplements and Natural Products have minor oversight of their safety and efficacy. We assembled a collection of Dietary Supplements and Natural Products (DSNP) as well as Traditional Chinese Medicinal (TCM) Plant extracts, which were screened against an in vitro panel of assays, including a liver cytochrome p450 enzyme panel, CAR/PXR signaling pathways, and P-gp transporter assays, to assess their activity. This pipeline facilitated the interrogation of Natural Product-Drug Interaction (NaPDI) through prominent metabolizing pathways. In addition, we compared the activity profiles of the DSNP/TCM substances with those of an approved drug collection. Many of the approved drugs have well-annotated mechanisms of action (MOA) while the MOAs for most of the DSNP and TCM samples remain unknown. Based on the premise that compounds with similar activity profiles tend to share similar targets or MOA, we clustered the library activity profiles to identify overlap with the NCATS Pharmaceutical Collection to predict the MOAs of the DSNP/TCM substances. Overall, we highlight four significant bioactivity profiles (measured by p-values) as examples of this prediction. To assess broad cytotoxicity, we employed screening against a HepG2 cell line. In addition, transporter-mediated drug interactions are utilized in the characterization of DDIs using a P-glycoprotein (P-gp) assays. To profile potential P-gp activity, a differential cell viability was measured against two cell lines: a parental KB-3-1 human cervical adenocarcinoma cell line and the drug-resistant subline KB-8-5-11 that overexpresses P-gp.
To this end, we profiled both collections for potential CAR and/or PXR activity, employing a previously published 1536-well qHTS assay.
[1] […]
8; Read; Fluorescence; ViewLux plate reader. […]
11; Read; Luminescence; ViewLux plate reader. […]

Row | Structure (SMILES) | outcome
28 | CC(=O)C1=C(O)C=C2Oc3c(C(C)=O)c(O)c(C)c(O)c3[C@]2(C)C1=O | inactive
29 | C=C1[C@H]2CC[C@H](C(=O)O)[C@@]23CC[C@H](C3)C1(C)C | inactive
30 | CCCCCCCCCC(=O)O | inactive

Tested on: not listed separately
Test: Dual reporter qHTS for antagonist of Pregnane X Receptor (hPXR) against the NCATS DSHEA and TCM libraries: Fluorescence Readout (AID 1920061)
Settings: PXR dual reporter cells, antagonist mode; series mostly up to 40 µM
Outline: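 HepG2 hPXR-Luc, 2000 cells/well, charcoal-stripped FBS medium; 5 h attach; RIF 2 uM final; 24 h 37C/5% CO2; CellTiter-Fluor 1 h, fluor 405/540; ONE-Glo 30 min RT, lum.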

Row | Structure (SMILES) | outcome
31 | CC(=O)C1=C(O)C=C2Oc3c(C(C)=O)c(O)c(C)c(O)c3[C@]2(C)C1=O | inactive
